From PubChem BioAssay
The source made the active and inactive calls.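 The calls were made as follows, unless noted: active = inhibition above 20% together with a positive visual image hit; inconclusive = visual image hit but inhibition not above 20%; inactive = no visual image hit.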

test: inhibitors of TNFa-induced NFkB p65 translocation, primary screen, imaging, HUVEC, MLSMR starter and 10KST1 sets (AID 438); conditions: HUVEC TNFa-induced p65 nuclear translocation; cell count: measured here: nuclei count (cytotoxicity indicator), at 2.08 µM; inhibition: at 2 µM, stronger effect = higher value, 0% TNFa-plus-vehicle, 100% no-TNFa wells;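 also: compound added about 3h40 before a 20 min TNFalpha stimulation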;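 as to inhibition: signal is the nuclear over cytoplasmic p65 intensity ratio per well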

Row | SMILES | inhibition | cell count
1 | Cc1ccc(S(=O)(=O)c2nc(-c3ccco3)oc2SCC(=O)NCC2CCCO2)cc1 (stereo not given) | -8% (inactive) | 822
2 | CC(=O)NCC(=O)OC(C)C(=O)Nc1ccc(C(C)=O)cc1 (stereo not given) | -12.7% (inactive) | 413
3 | CCSc1nc2c(c(=O)n1CC)SC(C)C2 (stereo not given) | 2.8% (inactive) | 224
4 | Cn1cnnc1SCC(=O)Nc1sc2c(c1C#N)CCCCC2 | -29.4% (inactive) | 564
5 | Cc1nc2ccccc2c(=O)n1NC(=O)c1c(O)c2c(n(CC(C)C)c1=O)CCCC2 | 4% (inactive) | 439
6 | Cc1ccc(S(=O)(=O)N(C)c2ccc(OCC(=O)OCc3c(C)noc3C)cc2)cc1 | -15.1% (inactive) | 455
7 | Cn1cccc1C(=O)NC(=O)CSc1nnc(C2CC2)n1-c1ccccc1 | -2% (inactive) | 670
8 | CC(=O)Nc1nc(C)c(-c2csc(Nc3ccc(O)cc3)n2)s1 | 1.5% (inactive) | 547
9 | COc1ccc(-c2cnc(SCC(=O)Nc3ccc4c(c3)OCO4)n2Cc2ccco2)cc1 | 17.8% (inactive) | 450
10 | CCOc1cc(C2C(C(=O)c3ccccc3)=C(C(=O)OC)Nc3nnnn32)ccc1O (stereo not given) | -7.9% (inactive) | 351
11 | CCCCC(CC)C(=O)Nc1ccc(Cl)cn1 (stereo not given) | 8.5% (inactive) | 461
12 | O=C(COn1nnc2ccc(C(F)(F)F)cc21)Nc1nnc(-c2ccccc2)o1 | -3.6% (inactive) | 704
13 | CCCCC(=O)Nc1nn(CCC)c2nc3ccccc3cc12 | 4.2% (inactive) | 363
14 | COc1ccccc1C(=O)n1nc(-c2ccccc2)nc1N | -3.3% (inactive) | 354
15 | O=C(OCc1cccs1)c1ccccc1NS(=O)(=O)c1ccc2c(c1)OCCO2 | -6.7% (inactive) | 709
16 | COC(=O)c1oc2ccc(Br)cc2c1NC(=O)CN1CCN(C)CC1 | 6% (inactive) | 240
17 | O=C(OCc1nnc(-c2ccccc2)o1)c1ccc(S(=O)(=O)NCc2ccco2)cc1 | -8.9% (inactive) | 722
18 | CCOC(=O)CSc1nnc(CNC(=O)c2cccs2)n1-c1cc(OC)ccc1OC | -3.3% (inactive) | 521
19 | CCn1c2ccccc2c2cc(NC(=O)Cc3ccc(S(=O)(=O)N4CCOCC4)s3)ccc21 | -0.2% (inactive) | 343
20 | Cn1c2c(c(=O)[nH]c1=O)C(NC(=O)c1ccco1)(C(F)(F)F)C(=O)N2 (stereo not given) | 8.2% (inactive) | 618

Row | SMILES | inhibition | cell count
21 | Cn1c(CCCNC(=O)c2ccccc2)nc2ccccc21 | -25.8% (inactive) | 761
22 | Cc1ccccc1N(CC(=O)NCC1CCCO1)C(=O)C1(C)CC(=O)N=C2C=CC=CN21 (stereo not given) | -9.4% (inactive) | 651
23 | O=C(CSc1nnnn1-c1ccccc1)Nc1nsc(-c2ccc(Cl)cc2)n1 | -4.1% (inactive) | 449
24 | COc1ccccc1N1CCN(CCCNC(=O)Nc2ccccc2)CC1 | 8.7% (inactive) | 377
25 | CS(=O)(=O)N1CCN(CC2CC3C=CC2C3)CC1 (stereo not given) | -3% (inactive) | 367
26 | COc1ccc(-n2ncc3c(NCc4ccc5c(c4)OCO5)ncnc32)cc1 | -4.3% (inactive) | 360
27 | O=S(=O)(NCCc1csc(-c2ccccc2)n1)c1ccc2c(c1)OCCO2 | -13.3% (inactive) | 363
28 | c1ccc(CC2CCN(Cc3nc(-c4ccccc4)no3)CC2)cc1 | 4.2% (inactive) | 229
29 | CCC(NS(=O)(=O)c1ccc(C)cc1)C(=O)N1CCC2(O)CCCCC2C1 (stereo not given) | -3.1% (inactive) | 379
30 | O=C(CSc1nnnn1Cc1ccccc1)Nc1ccc2c(c1)OCO2 | -10.7% (inactive) | 551
31 | COc1cccc(-n2c(C)nc3c(cnn3-c3ccc(Cl)cc3)c2=O)c1 | -6.4% (inactive) | 238
32 | Cc1cccc(-n2nnc(C(=O)NCc3ccccc3)c2N)c1 | 2.1% (inactive) | 477
33 | N#Cc1c(NC(=O)CSc2nc(N)cc(=O)[nH]2)sc2c1CCCCCC2 | -14% (inactive) | 728
34 | COc1ccccc1NC(=O)C1=C(C)Nc2ncnn2C1c1ccc(C)o1 (stereo not given) | 14.6% (inactive) | 355
35 | CCN(C(=O)CN1CCN(c2ccccc2OC)CC1)c1c(N)n(Cc2ccccc2)c(=O)[nH]c1=O | 1.1% (inactive) | 471
36 | COCCn1c(SCC(=O)Nc2nnc(C)s2)nnc1-c1ccncc1 | -7.5% (inactive) | 564
37 | CCn1c(CC(=O)Nc2cccc(OC)c2)nnc1SCC(=O)Nc1nccs1 | 4.3% (inactive) | 835
38 | O=C(NC1CCCc2ccccc21)C1CCN(S(=O)(=O)c2cnc[nH]2)CC1 (stereo not given) | -10.3% (inactive) | 529
39 | O=C(NC1(C(F)(F)F)NC(=O)N(Cc2ccco2)C1=O)c1cccnc1 (stereo not given) | 1.8% (inactive) | 495
40 | CCn1ncc(C2=NOC(C(=O)NCc3ccc(Cl)cc3)C2)c1C (stereo not given) | 13.4% (inactive) | 576

test: reduction of polyQ htt aggregates in cells – imaging, exon1htt(103Q)mCFP cells, high-content imaging, primary screen (AID 483;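 active = visual image review flags a hit and inhibition of aggregation exceeds 20%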;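 also: compound exposure lasted 3 days before fixation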;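 as to nuclei count: percent of the per-plate median nuclei count of sample wells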); conditions: exon1htt(103Q)mCFP cell line, aggregate imaging, at 2 µM; inhibition of aggregation: stronger effect = higher value; nuclei count: measured here: cell count, toxicity

Row | SMILES | inhibition of aggregation | nuclei count [%]
41 | Cc1ccc(S(=O)(=O)c2nc(-c3ccco3)oc2SCC(=O)NCC2CCCO2)cc1 (stereo not given) | 4% (inactive) | 104
42 | CC(=O)NCC(=O)OC(C)C(=O)Nc1ccc(C(C)=O)cc1 (stereo not given) | 6.4% (inactive) | 116
43 | CCSc1nc2c(c(=O)n1CC)SC(C)C2 (stereo not given) | 0.4% (inactive) | 92.4
44 | Cn1cnnc1SCC(=O)Nc1sc2c(c1C#N)CCCCC2 | 2.6% (inactive) | 80.6
45 | Cc1nc2ccccc2c(=O)n1NC(=O)c1c(O)c2c(n(CC(C)C)c1=O)CCCC2 | 9.9% (inactive) | 76.7
46 | Cc1ccc(S(=O)(=O)N(C)c2ccc(OCC(=O)OCc3c(C)noc3C)cc2)cc1 | 8.4% (inactive) | 146
47 | Cn1cccc1C(=O)NC(=O)CSc1nnc(C2CC2)n1-c1ccccc1 | -30.7% (inactive) | 93.6
48 | CC(=O)Nc1nc(C)c(-c2csc(Nc3ccc(O)cc3)n2)s1 | 33.1% (inactive) | 99.7
49 | COc1ccc(-c2cnc(SCC(=O)Nc3ccc4c(c3)OCO4)n2Cc2ccco2)cc1 | -8.7% (inactive) | 105
50 | CCOc1cc(C2C(C(=O)c3ccccc3)=C(C(=O)OC)Nc3nnnn32)ccc1O (stereo not given) | 0% (inactive) | 110
51 | CCCCC(CC)C(=O)Nc1ccc(Cl)cn1 (stereo not given) | 4.5% (inactive) | 102
52 | O=C(COn1nnc2ccc(C(F)(F)F)cc21)Nc1nnc(-c2ccccc2)o1 | -0.6% (inactive) | 110
53 | CCCCC(=O)Nc1nn(CCC)c2nc3ccccc3cc12 | -14.8% (inactive) | 108
54 | COc1ccccc1C(=O)n1nc(-c2ccccc2)nc1N | 9.7% (inactive) | 101
55 | O=C(OCc1cccs1)c1ccccc1NS(=O)(=O)c1ccc2c(c1)OCCO2 | 10.3% (inactive) | 84.5
56 | COC(=O)c1oc2ccc(Br)cc2c1NC(=O)CN1CCN(C)CC1 | -3.2% (inactive) | 94.6
57 | O=C(OCc1nnc(-c2ccccc2)o1)c1ccc(S(=O)(=O)NCc2ccco2)cc1 | -17.9% (inactive) | 89.7
58 | CCOC(=O)CSc1nnc(CNC(=O)c2cccs2)n1-c1cc(OC)ccc1OC | -5.1% (inactive) | 103
59 | CCn1c2ccccc2c2cc(NC(=O)Cc3ccc(S(=O)(=O)N4CCOCC4)s3)ccc21 | 29.4% (inactive) | 115
60 | Cn1c2c(c(=O)[nH]c1=O)C(NC(=O)c1ccco1)(C(F)(F)F)C(=O)N2 (stereo not given) | -9.2% (inactive) | 108

Row | SMILES | inhibition of aggregation | nuclei count [%]
61 | Cn1c(CCCNC(=O)c2ccccc2)nc2ccccc21 | -0.3% (inactive) | 104
62 | Cc1ccccc1N(CC(=O)NCC1CCCO1)C(=O)C1(C)CC(=O)N=C2C=CC=CN21 (stereo not given) | -3.5% (inactive) | 100
63 | O=C(CSc1nnnn1-c1ccccc1)Nc1nsc(-c2ccc(Cl)cc2)n1 | 17.3% (inactive) | 95.1
64 | COc1ccccc1N1CCN(CCCNC(=O)Nc2ccccc2)CC1 | 8.2% (inactive) | 96.1
65 | CS(=O)(=O)N1CCN(CC2CC3C=CC2C3)CC1 (stereo not given) | -5.6% (inactive) | 94.8
66 | COc1ccc(-n2ncc3c(NCc4ccc5c(c4)OCO5)ncnc32)cc1 | 9.7% (inactive) | 94.3
67 | O=S(=O)(NCCc1csc(-c2ccccc2)n1)c1ccc2c(c1)OCCO2 | 2.9% (inactive) | 108
68 | c1ccc(CC2CCN(Cc3nc(-c4ccccc4)no3)CC2)cc1 | -5.2% (inactive) | 81.6
69 | CCC(NS(=O)(=O)c1ccc(C)cc1)C(=O)N1CCC2(O)CCCCC2C1 (stereo not given) | -10.7% (inactive) | 106
70 | O=C(CSc1nnnn1Cc1ccccc1)Nc1ccc2c(c1)OCO2 | 10% (inactive) | 92.1
71 | COc1cccc(-n2c(C)nc3c(cnn3-c3ccc(Cl)cc3)c2=O)c1 | -13.4% (inactive) | 94.3
72 | Cc1cccc(-n2nnc(C(=O)NCc3ccccc3)c2N)c1 | -17.4% (inactive) | 116
73 | N#Cc1c(NC(=O)CSc2nc(N)cc(=O)[nH]2)sc2c1CCCCCC2 | -2% (inactive) | 115
74 | COc1ccccc1NC(=O)C1=C(C)Nc2ncnn2C1c1ccc(C)o1 (stereo not given) | 24.5% (inactive) | 90.6
75 | CCN(C(=O)CN1CCN(c2ccccc2OC)CC1)c1c(N)n(Cc2ccccc2)c(=O)[nH]c1=O | -18.1% (inactive) | 63.9
76 | COCCn1c(SCC(=O)Nc2nnc(C)s2)nnc1-c1ccncc1 | 7.7% (inactive) | 99.2
77 | CCn1c(CC(=O)Nc2cccc(OC)c2)nnc1SCC(=O)Nc1nccs1 | 8.8% (inactive) | 103
78 | O=C(NC1CCCc2ccccc21)C1CCN(S(=O)(=O)c2cnc[nH]2)CC1 (stereo not given) | -6.4% (inactive) | 98.8
79 | O=C(NC1(C(F)(F)F)NC(=O)N(Cc2ccco2)C1=O)c1cccnc1 (stereo not given) | 1.2% (inactive) | 104
80 | CCn1ncc(C2=NOC(C(=O)NCc3ccc(Cl)cc3)C2)c1C (stereo not given) | -30.2% (inactive) | 36.3
